According to PubChem BioAssay:
The source made the active and inactive calls. Unless noted, no rule for the calls is given here.

Columns and labels:
[1] = tested on: Wnt5a (protein binding on small-molecule microarray); test: small molecules binding Wnt5a protein – biophysical, small-molecule microarray, 635/667 nm fluorescence, primary screen (AID 1142); conditions: 635 nm fluorescence, higher = more signal;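 also: fluorescence read at 667 nm with signal to noise per printed feature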
[2] = ATP-based viability of Huh7 replicon cells – cell-based, CellTiter-Glo luminescence, basal, 48 h, cytotoxicity control for HCV replication inhibitor project, primary screen (AID 1143); conditions: higher = more signal, called active from +8 up or from −8 down;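 also: Huh7 hepatoma cells carrying a hepatitis C replication reporter with no stimulus; test concentration not given here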
[3] = Pseudomonas biofilm growth suppression – PAO1 strain, BacTiter-Glo luminescence, LB-PBS, primary screen (AID 1144); conditions: P. aeruginosa PAO1 biofilm, 12 h, higher = more signal
[4] = basal CRE-LacZ reporter activity in PC12 – cell-based, unstimulated, primary screen (AID 1145); conditions: no forskolin, luminescence, 4.5 h, higher = more signal, called active from +8 up or from −8 down
[5] = forskolin-driven CRE-LacZ activity in PC12 – cell-based, CRE-LacZ reporter, forskolin-stimulated, primary screen (AID 1146); conditions: luminescence, 4.5 h, higher = more signal, called active from +8 up or from −8 down;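 also: PC12 cells with 6xCRE LacZ reporter stimulated by forskolin 10 µM; beta-galactosidase reporter signal reflecting CREB driven transcription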
[6] = biological target: Streptavidin (Streptomyces avidinii) (UniProt P22629); test: compounds binding control protein streptavidin – biophysical, small-molecule microarray, 635/667 nm fluorescence, artefact control for SMM compound annotation, primary screen (AID 1147); conditions: higher = more signal;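 also: signal reflects streptavidin binding to arrayed compounds as a control protein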
Chain of Streptavidin (Streptomyces avidinii) (P22629 whole entry, looked up): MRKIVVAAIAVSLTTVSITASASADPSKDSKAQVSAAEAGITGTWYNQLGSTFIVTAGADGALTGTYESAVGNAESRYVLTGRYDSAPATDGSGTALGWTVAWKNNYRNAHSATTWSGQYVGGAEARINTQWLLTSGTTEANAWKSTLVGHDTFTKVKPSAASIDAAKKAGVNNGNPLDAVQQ

[7] = probe aInhba binding on compound microarray – biochemical, small-molecule microarray, 635/667 nm fluorescence, primary screen (AID 1148); conditions: higher = more signal;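 also: score merges 667nm spot fluorescence with signal-to-noise for antibody binding to printed compounds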
Torsin-1A (Homo sapiens) [8] = biological target: Torsin-1A (Homo sapiens) (UniProt O14656); test: TOR1A wild-type binding on microarray – cell lysate, small-molecule microarray, lysate, 635/667 nm, primary screen (AID 1149); conditions: COS7 hTOR1A-WT lysate, 635 nm fluorescence, higher = more signal
Chain of Torsin-1A (Homo sapiens) (O14656 whole entry, looked up): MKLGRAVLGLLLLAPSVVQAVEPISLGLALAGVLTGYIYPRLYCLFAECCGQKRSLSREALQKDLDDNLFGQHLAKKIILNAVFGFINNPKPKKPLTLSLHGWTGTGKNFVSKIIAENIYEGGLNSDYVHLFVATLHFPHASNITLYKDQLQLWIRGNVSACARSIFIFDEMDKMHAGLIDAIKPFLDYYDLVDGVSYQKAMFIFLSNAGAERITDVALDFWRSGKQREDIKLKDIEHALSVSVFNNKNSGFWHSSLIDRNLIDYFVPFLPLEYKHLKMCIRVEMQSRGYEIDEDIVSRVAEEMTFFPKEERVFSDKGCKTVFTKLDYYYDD

Torsin-1A (Homo sapiens) [9] = biological target: Torsin-1A (Homo sapiens) (UniProt O14656); test: torsin A mutant lysate binding on microarrays – cell lysate, small-molecule microarray, COS7 lysate, 635/667 nm fluorescence, primary screen (AID 1150); conditions: COS7 hTOR1A mutant lysate, 635 nm fluorescence, higher = more signal;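 also: score pools 667 nm emission and signal to noise measuring lysate protein binding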
[10] = tested on: Sonic hedgehog protein (Shh); test: Sonic hedgehog microarray binding compounds – biochemical, small-molecule microarray, 635/667 nm fluorescence, primary screen (AID 1151); conditions: 635 nm fluorescence, higher = more signal;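 also: Shh protein binding to compounds spotted on small-molecule microarray slides; score combines spot fluorescence intensity with signal-to-noise across triplicate slides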
[11] = optical density shifts of acrAB sulA E. coli – strain DRC41, OD650, 48 h, E. coli filamentation inducer project, primary screen (AID 1152); conditions: higher = more signal, called active from +8 up or from −8 down;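 also: E. coli MC1000 strain DRC41 lacking acrAB efflux pump and sulA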
[12] = probe aLefty1 binding on compound microarray – biochemical, small-molecule microarray, 635/667 nm fluorescence, primary screen (AID 1153); conditions: higher = more signal;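 also: score merges spot fluorescence with signal-to-noise ratio from the scanned slide images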
[13] = plasmodial surface anion channel blockers, osmotic lysis – cell-based, P. falciparum Indochina, OD700, 1 h, primary screen (AID 1154); conditions: P. falciparum Indochina infected RBC osmotic lysis, higher = more signal, called active from +8 up or from −8 down
[14] = plasmodial surface anion channel blockers, osmotic lysis – cell-based, P. falciparum Indochina, OD700, 2 h, primary screen (AID 1155);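 also: lysis reports solute entry through the parasite surface anion channel PSAC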; conditions: P. falciparum Indochina infected erythrocytes, higher = more signal, called active from +8 up or from −8 down
[15] = changes in parasitized red cell lysis, either direction – P. falciparum Indochina, OD700, 3 h, PSAC antagonist project, primary screen (AID 1156); conditions: P. falciparum-infected erythrocytes, osmotic lysis, higher = more signal, called active from +8 up or from −8 down
[16] = plasmodial surface anion channel blockers, osmotic lysis – cell-based, P. falciparum Indochina, OD700, 18 h, primary screen (AID 1157); conditions: P. falciparum Indochina infected erythrocytes, osmotic lysis OD700, 18 h; higher = more signal, called active from +8 up or from −8 down
[17] = S6 kinase pathway phospho-S6 level changes – cell-based, A549, cytoblot, luminescence, serum-stimulated, primary screen (AID 1158); conditions: 5 h, higher = more signal;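 also: serum-stimulated A549 lung adenocarcinoma cells; signal is phosphorylated S6 detected by cytoblot immunostaining with HRP secondary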
[18] = biological target: NADPH oxidase 2 (Homo sapiens) (UniProt P04839); test: compounds shifting NOX2 Amplex Red fluorescence – cell-based, HEK293-NOX2, PMA-stimulated, NOX inhibitor project, primary screen (AID 1159); conditions: 45 min, higher = more signal, called active from +8 up or from −8 down; also: test concentration not given here
Chain of NADPH oxidase 2 (Homo sapiens) (P04839 whole entry, looked up): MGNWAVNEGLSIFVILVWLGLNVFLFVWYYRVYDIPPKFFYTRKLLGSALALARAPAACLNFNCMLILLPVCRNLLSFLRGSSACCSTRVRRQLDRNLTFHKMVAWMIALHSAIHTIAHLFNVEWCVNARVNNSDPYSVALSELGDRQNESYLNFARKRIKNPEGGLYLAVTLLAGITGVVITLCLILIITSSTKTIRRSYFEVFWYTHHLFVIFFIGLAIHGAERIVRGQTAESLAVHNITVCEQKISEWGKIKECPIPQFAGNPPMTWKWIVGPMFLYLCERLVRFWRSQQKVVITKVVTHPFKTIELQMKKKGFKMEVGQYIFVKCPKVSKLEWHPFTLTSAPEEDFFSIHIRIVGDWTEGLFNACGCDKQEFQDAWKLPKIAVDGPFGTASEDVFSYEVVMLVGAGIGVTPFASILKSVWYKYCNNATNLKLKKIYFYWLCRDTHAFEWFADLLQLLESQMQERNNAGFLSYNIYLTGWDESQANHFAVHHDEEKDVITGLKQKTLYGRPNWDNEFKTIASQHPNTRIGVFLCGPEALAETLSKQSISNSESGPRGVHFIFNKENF

[19] = biological target: NADPH oxidase 4 (Homo sapiens) (UniProt Q9NPH5); test: compounds shifting NOX4 Amplex Red fluorescence – cell-based, HEK293-NOX4, tetracycline-induced, NOX inhibitor project, primary screen (AID 1160); conditions: HEK293-NOX4, Amplex Red H2O2 fluorescence, 45 min; higher = more signal, called active from +8 up or from −8 down
Chain of NADPH oxidase 4 (Homo sapiens) (Q9NPH5 whole entry, looked up): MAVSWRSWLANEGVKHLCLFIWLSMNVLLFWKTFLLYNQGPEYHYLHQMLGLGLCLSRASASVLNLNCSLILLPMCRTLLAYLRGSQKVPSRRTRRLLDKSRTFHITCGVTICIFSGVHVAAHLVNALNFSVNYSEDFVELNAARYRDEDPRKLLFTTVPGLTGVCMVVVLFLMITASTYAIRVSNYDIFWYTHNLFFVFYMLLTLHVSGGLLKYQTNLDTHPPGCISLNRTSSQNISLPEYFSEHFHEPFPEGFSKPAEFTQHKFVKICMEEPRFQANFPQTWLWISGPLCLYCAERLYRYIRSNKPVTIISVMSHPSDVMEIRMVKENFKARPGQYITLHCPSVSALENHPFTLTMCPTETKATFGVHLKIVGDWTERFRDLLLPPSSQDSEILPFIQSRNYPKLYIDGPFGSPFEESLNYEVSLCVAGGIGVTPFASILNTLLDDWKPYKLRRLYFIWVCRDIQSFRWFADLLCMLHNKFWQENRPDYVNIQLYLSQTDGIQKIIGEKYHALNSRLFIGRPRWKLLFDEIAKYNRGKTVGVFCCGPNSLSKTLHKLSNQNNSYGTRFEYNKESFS

[20] = biological target: NADPH oxidase 5 (Homo sapiens) (UniProt Q96PH1); test: compounds shifting NOX5 Amplex Red fluorescence – cell-based, HEK293-NOX5, NOX inhibitor project, primary screen (AID 1161); conditions: HEK293-NOX5, ionomycin, 45 min, higher = more signal
Chain of NADPH oxidase 5 (Homo sapiens) (Q96PH1 whole entry, looked up): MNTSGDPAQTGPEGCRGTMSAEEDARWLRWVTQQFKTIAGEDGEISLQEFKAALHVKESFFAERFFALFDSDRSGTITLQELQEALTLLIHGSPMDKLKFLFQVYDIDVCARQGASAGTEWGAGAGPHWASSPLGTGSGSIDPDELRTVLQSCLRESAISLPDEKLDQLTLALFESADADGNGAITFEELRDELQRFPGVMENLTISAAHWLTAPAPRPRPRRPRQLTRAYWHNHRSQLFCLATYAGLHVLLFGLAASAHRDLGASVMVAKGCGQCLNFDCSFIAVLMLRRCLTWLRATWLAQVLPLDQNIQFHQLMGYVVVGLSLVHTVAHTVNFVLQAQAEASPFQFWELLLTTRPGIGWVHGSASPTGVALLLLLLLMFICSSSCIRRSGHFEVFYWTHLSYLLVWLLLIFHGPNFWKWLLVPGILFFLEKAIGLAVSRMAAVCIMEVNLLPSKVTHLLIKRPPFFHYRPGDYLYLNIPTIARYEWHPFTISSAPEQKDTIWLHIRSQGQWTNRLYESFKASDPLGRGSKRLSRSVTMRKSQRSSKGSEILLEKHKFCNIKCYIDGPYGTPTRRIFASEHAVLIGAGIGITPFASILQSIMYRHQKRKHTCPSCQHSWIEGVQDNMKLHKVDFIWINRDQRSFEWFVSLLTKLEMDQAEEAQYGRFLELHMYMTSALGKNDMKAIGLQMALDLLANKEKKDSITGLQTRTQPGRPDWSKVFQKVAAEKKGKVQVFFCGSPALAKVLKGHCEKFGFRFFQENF

Structure (SMILES)	composite z-score [1]	z-score [2]	z-score [3]	z-score [4]	z-score [5]	composite z-score [6]	composite z-score [7]	composite z-score (Torsin-1A (Homo sapiens) [8])	composite z-score (Torsin-1A (Homo sapiens) [9])	composite z-score [10]	z-score [11]	composite z-score [12]	z-score [13]	z-score [14]	z-score [15]	z-score [16]	z-score [17]	z-score [18]	z-score [19]	z-score [20]
CC(C)CNC(=O)[C@@H]1c2ccccc2C(=O)N(Cc2ccccc2Cl)[C@H]1c1ccc(CO)cc1	-0.0721	-0.121 (inactive)	-0.431 (inactive)	-0.179 (inactive)	-0.867 (inactive)	-0.222	-0.204	0.0521	0.13	0.145	0.244 (inactive)	-0.133	2.54 (inactive)	0.526 (inactive)	0.531 (inactive)	0.181 (inactive)	0.279	-0.451 (inactive)	0.16 (inactive)	-1.75
CC(C)CNC(=O)[C@@H]1c2ccccc2C(=O)N(Cc2ccccc2)[C@H]1c1ccc(CO)cc1	-0.267	-0.692 (inactive)	-0.33 (inactive)	0.441 (inactive)	-0.0682 (inactive)	-1.04	-0.285	0.3	1.2	-0.693	-0.603 (inactive)	-0.106	1.49 (inactive)	0.294 (inactive)	2.44 (inactive)	0.769 (inactive)	-0.316	-0.638 (inactive)	-1.24 (inactive)	-3.17
C=CCOC(=O)[C@H]1[C@@H]2C(=O)O[C@@H](c3ccccc3)[C@@H](c3ccccc3)N2[C@@H](c2ccc(OCCOC(=O)[C@@H]3C[C@@H]4C(=O)N[C@@H](CC(C)C)C(=O)N4[C@@H]3c3ccc(O)cc3)cc2)[C@]12C(=O)Nc1ccc(I)cc12	0.15	-0.901 (inactive)	-1.3 (inactive)	0.281 (inactive)	0.318 (inactive)	0.149	-0.0791	0.637	1.22	1.91	0.833 (inactive)	0.106	2.77 (inactive)	1.33 (inactive)	2.31 (inactive)	-1.46 (inactive)	1.09	0.894 (inactive)	0.499 (inactive)	1.4
COCCOC(=O)N1C(=O)[C@@]2(c3cc(C#CCCO)ccc31)[C@H](c1ccccc1OCCO)N1[C@H](c3ccccc3)[C@H](c3ccccc3)OC(=O)[C@H]1[C@@H]2C(=O)N1CCc2cc(OC)c(OC)cc2C1	0.318	-1.07 (inactive)	0.609 (inactive)	1.72 (inactive)	0.385 (inactive)	0.321	-0.0448	1.17	1.18	1.2	0.891 (inactive)	0.265	2.43 (inactive)	1.97 (inactive)	0.276 (inactive)	1.12 (inactive)	0.199	1.15 (inactive)	1.15 (inactive)	0.0359
CCCC[C@@H]1C[C@H]1[C@@H](NC(=O)c1ccc(C(F)(F)F)cc1)c1ccc(C(=O)OC)cc1	1.16	-2.9 (inactive)	0.164 (inactive)	0.583 (inactive)	-0.269 (inactive)	1.59	-0.0092	3.21	3.93	1.91	-0.499 (inactive)	0.375	8.27 (active)	0.851 (inactive)	0.512 (inactive)	0.422 (inactive)	-0.0327	-0.628 (inactive)	0.497 (inactive)	1.03
CCOC(=O)C1=CC[C@@H](c2ccc(F)cc2)N(S(=O)(=O)c2ccc(C)cc2)[C@H]1c1ccc([N+](=O)[O-])cc1	0.0382	-2.52 (inactive)	-1.24 (inactive)	-1.73 (inactive)	0.66 (inactive)	0.812	0.0131	-0.116	0.599	-0.0316	0.251 (inactive)	-0.0946	1.83 (inactive)	1.12 (inactive)	-0.186 (inactive)	1.22 (inactive)	-0.399	1.36 (inactive)	0.856 (inactive)	1.4
CCC(CC)C(O)C1C=CC2C(=O)N(C)C(=O)C2N1N1CCCCC1 (stereo not given)	0.323	0.374 (inactive)	-0.328 (inactive)	0.0501 (inactive)	1.06 (inactive)	1.51	0.3	0.504	0.844	0.959	-1.65 (inactive)	0.361	1.41 (inactive)	0.787 (inactive)	0.156 (inactive)	0.729 (inactive)	-1.17	-0.893 (inactive)	-1.17 (inactive)	-1.35
O=C1C2C=CC(C(O)C(c3ccccc3)c3ccccc3)N(Nc3ccccc3)C2C(=O)N1c1ccccc1 (stereo not given)	0.422	-0.374 (inactive)	-1.06 (inactive)	0.629 (inactive)	-0.222 (inactive)	0.828	0.271	0.616	0.984	0.734	-0.606 (inactive)	0.591	1.85 (inactive)	1.71 (inactive)	0.331 (inactive)	1.41 (inactive)	-1.25	-1.72 (inactive)	-4.94 (inactive)	-2.54
